# Experimental data as given in PubChem BioAssay (Tox21).
# Inconclusive results are not listed. A call without a number means that no potency is given here. Calls of active or inactive are those of the source. Unless noted, the call rests on the fitted dose curve; in most records, active means well fitted curve in the direction sought with a large enough effect in the repeat runs; inconclusive means weak or mixed curves; inactive means no such curve, though single readings can be large; an effect the other way counts as inactive or inconclusive.
# Tests used:
# [1] = qHTS assay to identify small molecule antagonists of the glucocorticoid receptor (GR) signaling pathway - cell viability counter screen (AID 720693); further: nearly all actives have a fitted effect of over 55% in size
# [2] = qHTS assay for identifying genotoxic compounds that show differential cytotoxicity against isogenic chicken DT40 cell lines with known DNA damage response pathways - Rad54/Ku70 mutant cell line (AID 743015); further: nearly all actives have a fitted effect of over 60% in size; further: potency means the concentration at half of the fitted maximal effect
# [3] = qHTS assay to identify small molecule antagonists of the androgen receptor (AR) signaling pathway - cell viability counter screen (AID 743033; further: nearly all actives have a fitted effect of over 45% in size; further: potency means the concentration at half of the fitted maximal effect)
# [4] = target: Androgen receptor (Homo sapiens) (UniProt P10275); test: qHTS assay to identify small molecule antagonists of the androgen receptor (AR) signaling pathway (AID 743035; active means well fitted inhibition curve with a large enough effect in the signal ratio in the repeat runs, not every such curve was filed as active; the % refers to the signal ratio; further: potency means the concentration at half of the fitted maximal effect)
# Sequence of Androgen receptor (Homo sapiens) (P10275 whole entry, looked up): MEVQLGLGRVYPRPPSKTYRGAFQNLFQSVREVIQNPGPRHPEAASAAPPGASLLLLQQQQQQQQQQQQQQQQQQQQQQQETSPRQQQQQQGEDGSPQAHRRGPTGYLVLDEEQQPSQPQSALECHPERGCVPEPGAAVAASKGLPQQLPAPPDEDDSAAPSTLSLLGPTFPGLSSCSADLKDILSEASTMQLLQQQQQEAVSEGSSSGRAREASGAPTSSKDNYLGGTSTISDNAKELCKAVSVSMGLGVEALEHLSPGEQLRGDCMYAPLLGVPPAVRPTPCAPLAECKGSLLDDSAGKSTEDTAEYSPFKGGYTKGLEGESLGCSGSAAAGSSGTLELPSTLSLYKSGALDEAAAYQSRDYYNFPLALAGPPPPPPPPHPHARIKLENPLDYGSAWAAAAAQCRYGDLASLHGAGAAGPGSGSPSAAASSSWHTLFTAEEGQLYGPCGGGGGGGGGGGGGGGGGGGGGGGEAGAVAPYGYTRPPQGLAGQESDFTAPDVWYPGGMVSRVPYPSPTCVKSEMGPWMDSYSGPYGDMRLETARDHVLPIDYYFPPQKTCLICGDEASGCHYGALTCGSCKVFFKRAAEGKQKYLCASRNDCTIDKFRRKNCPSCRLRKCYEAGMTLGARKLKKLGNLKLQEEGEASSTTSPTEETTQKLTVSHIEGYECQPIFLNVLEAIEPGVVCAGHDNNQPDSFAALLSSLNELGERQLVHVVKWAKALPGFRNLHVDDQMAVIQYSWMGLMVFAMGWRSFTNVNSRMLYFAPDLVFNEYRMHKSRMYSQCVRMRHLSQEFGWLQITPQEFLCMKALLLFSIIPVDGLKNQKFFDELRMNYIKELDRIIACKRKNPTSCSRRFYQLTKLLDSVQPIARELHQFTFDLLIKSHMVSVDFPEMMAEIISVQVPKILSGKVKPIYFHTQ
# Procedure, shortened: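 Quantitative HTS of the Tox21 10K library used HEK293 AR-UAS-bla cells stimulated with R1881 alongside compound for 16 h at 37C, followed by beta-lactamase FRET detection (LiveBLAzer B/G, 2 h, RT).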
# [5] = target: Androgen receptor (Homo sapiens) (UniProt P10275); test: qHTS assay to identify small molecule agonists of the androgen receptor (AR) signaling pathway (AID 743036; active means well fitted activation curve with a large enough effect in the signal ratio in the repeat runs, with a control signal flat, not every such curve was filed as active; the % refers to the signal ratio)
# Procedure, shortened: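 HEK293 cells stably carrying a UAS-driven beta-lactamase reporter (GeneBLAzer AR-UAS-bla-GripTite) were plated at 2,000 cells/well, rested 4 h at 37C, then exposed to compounds in DMSO for 16 h. LiveBLAzer B/G FRET substrate was added for 2 h at room temperature; fluorescence read.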
# [6] = target: Androgen receptor (Homo sapiens) (UniProt P10275); test: qHTS assay to identify small molecule agonists of the androgen receptor (AR) signaling pathway using the MDA cell line (AID 743040; further: nearly all actives have a fitted effect of over 20% in size)
# Procedure, shortened: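 Stable MMTV-luciferase reporter in MDA-kb2 cells; note the promoter carries GR as well as AR response elements. 16 h compound treatment, 37C, 0% CO2; ONE-Glo luminescence endpoint.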
# [7] = qHTS assay to identify small molecule antagonists of the androgen receptor (AR) signaling pathway using the MDA cell line - cell viability counter screen (AID 743041; further: nearly all actives have a fitted effect of over 45% in size)
# Procedure, shortened: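 Using the breast carcinoma line MDA-kb2 AR-luc, test chemicals were co-incubated with R1881 for 16 h; CellTiter-Fluor reagent, added at 15.5 h, provided a fluorescence measure of live cells.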
# [8] = target: Androgen receptor (Homo sapiens) (UniProt P10275); test: qHTS assay to identify small molecule antagonists of the androgen receptor (AR) signaling pathway using the MDA cell line (AID 743042; further: nearly all actives have a fitted effect of over 55% in size)
# Procedure, shortened: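 Antagonist mode: compounds plus R1881 agonist added to MDA-kb2 AR-luc cells, incubated 16 h at 37C. Luciferase reporter luminescence quantified, with multiplexed CellTiter-Fluor readout for cell viability.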
# [9] = qHTS assay for identifying genotoxic compounds that show differential cytotoxicity against isogenic chicken DT40 cell lines with known DNA damage response pathways - Rev3 mutant cell line (AID 743014); further: nearly all actives have a fitted effect of over 55% in size; further: potency means the concentration at half of the fitted maximal effect
# [10] = qHTS assay for identifying genotoxic compounds that show differential cytotoxicity against isogenic chicken DT40 cell lines with known DNA damage response pathways - wild type cell line (AID 743012); further: potency means the concentration at half of the fitted maximal effect; nearly all actives have a fitted effect of over 60% in size
# Procedure, shortened: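 Luminescent ATP viability signal (CellTiter-Glo, 30 min RT) recorded after wild type DT40 cells were incubated with compounds for 40 h at 37 C/5% CO2.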
compound,measurement,setting,value
N[C@@H](CSSC[C@H](N)C(=O)O)C(=O)O,Potency,[1],inactive
same,Potency,[2],inactive
same,Potency,[3],inactive
same,Potency,[4],inactive
same,outcome,[5],inactive
same,Potency,[6],inactive
same,Potency,[7],inactive
O=C(O)Cc1ccc(OCCNC[C@H](O)c2ccccc2)cc1,Potency,[1],inactive
same,Potency,[3],inactive
same,Potency,[6],inactive
same,Potency,[7],inactive
same,Potency,[8],inactive
CCc1cccc(C)c1,Potency,[1],inactive
same,Potency,[9],inactive
same,Potency,[2],inactive
same,Potency,[7],inactive
CC(C)(C)c1cc(/C=C2\SC(=N)NC2=O)cc(C(C)(C)C)c1O,Potency,[10],43.3 µM (active)
same,Potency,[9],61.1 µM (active)
same,Potency,[2],17.2 µM (active)
same,Potency,[3],49 µM (active)
CCCCCCOc1ccc(O)cc1,Potency,[1],inactive
same,Potency,[2],7.7 µM (active)
same,Potency,[4],24.5 µM (active)
same,Potency,[6],inactive
same,Potency,[7],inactive
same,Potency,[8],inactive
CC1CCCNC1 (centres undefined),Potency,[1],inactive
same,Potency,[7],inactive
O[C@@H](c1cc(C(F)(F)F)nc2c(C(F)(F)F)cccc12)[C@H]1CCCCN1,Potency,[10],4.73 µM (active)
same,Potency,[9],4.73 µM (active)
same,Potency,[2],5.31 µM (active)
same,Potency,[3],23.9 µM (active)
c1ccc(Sc2ccccc2)cc1,Potency,[1],inactive
same,Potency,[9],68.6 µM (active)
same,Potency,[4],inactive
same,outcome,[5],inactive
same,Potency,[6],inactive
same,Potency,[7],inactive
same,Potency,[8],inactive
